Experimental data published in PubChem BioAssay AID736 (The Scripps Research Institute Molecular Screening Center, 2007).
Among all 97,000 compounds or so, about 210 (0.22%) were called active. No stated cut-off is given here; in the data, active means inhibition above about 45%; inactive means the rest. Many of the other results were omitted from the sample, so actives are more common in it than they were.

Biological target: Sphingosine 1-phosphate receptor 2 (Homo sapiens) (UniProt O95136)
Assay: blockers of S1P2 receptor signalling – cell-based, primary screen (AID 736);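 further: CRE beta-lactamase reporter cells expressing human S1P2 stimulated with S1P; 0% = agonist at EC80 alone and 100% = agonist plus reference antagonist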
Conditions: cell-based S1P2 antagonist assay, at 5 µM, hits give high values

Chain of Sphingosine 1-phosphate receptor 2 (Homo sapiens) (O95136 whole entry, looked up): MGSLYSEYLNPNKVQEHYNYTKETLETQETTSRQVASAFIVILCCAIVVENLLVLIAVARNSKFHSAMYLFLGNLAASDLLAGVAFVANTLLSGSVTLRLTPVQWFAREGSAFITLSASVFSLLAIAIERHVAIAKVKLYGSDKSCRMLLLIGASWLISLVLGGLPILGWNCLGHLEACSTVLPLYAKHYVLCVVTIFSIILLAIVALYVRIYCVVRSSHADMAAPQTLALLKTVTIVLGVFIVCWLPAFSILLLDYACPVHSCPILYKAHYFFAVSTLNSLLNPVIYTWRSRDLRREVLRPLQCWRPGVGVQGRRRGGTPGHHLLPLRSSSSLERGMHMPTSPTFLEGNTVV

inhibition, active:
O=C(Nc1ccccc1)c1nnsc1S(=O)(=O)c1ccc(Cl)cc1 61.4%
O=C(NC(Nc1nc2ccc([N+](=O)[O-])cc2s1)(C(F)(F)F)C(F)(F)F)c1ccccc1 97.3%

inhibition, inactive:
CCN(c1ccccc1)S(=O)(=O)c1ccc(C(=O)Nc2nccs2)cc1 -3.2%
Cc1noc(COc2ccccc2OCc2onc(C)c2Cl)c1Cl -6.44%
O=C(CSc1ncn[nH]1)Nc1ccnc2ccccc12 2.49%
CS(=O)(=O)N1CCN(c2ccc(C(=O)NC3C4CC5CC(C4)CC3C5)cc2[N+](=O)[O-])CC1 (stereo unspecified) -2.62%
O=C(NCCCCCCNC(=O)NCc1ccco1)NCc1ccco1 -14.7%
O=C(Nc1cccc2ncccc12)C(Cl)(Cl)Cl 7.55%
CCOC(=O)c1c(NC(=O)c2ccc(N3CCOCC3)c([N+](=O)[O-])c2)sc(C)c1C -6.51%
CCOc1cccc(C(=O)Nc2nnc(-c3cccs3)s2)c1 -13.1%
COc1ccc(N(CC(=O)N/N=C/c2cccc3c2OCCO3)S(=O)(=O)c2ccc(NC(C)=O)cc2)cc1 10.2%
COc1ccc(-n2c(C)csc2=S)cc1 -2.06%
COC(=O)/C(NC(C)=O)=C(\C)c1ccc(Cl)cc1 -17.7%
Cc1ccc(CNC(=O)c2ccccc2CCc2ccccc2)cc1 -23.4%
CC1CCN(C(=O)CN(c2ccc(Oc3ccccc3)cc2)S(C)(=O)=O)CC1 -1.57%
O=C(NCCCN1CCCCC1)c1ccc2c(c1)NC(=O)C(N1CCOCC1)S2 (stereo unspecified) 14.6%
O=C(NNC(=O)c1cccnc1)Nc1ccccc1 8.67%
CC(N)C12CC3CC(CC(O)(C3)C1)C2 (stereo unspecified) -17.7%
O=C(Nc1ccc(Cl)cc1)c1ccsn1 11.1%
O=C(NCN1CCN(CCO)CC1)c1cnccn1 4.69%
Cc1cccc(NC(=O)Cn2cc(C(=O)c3ccco3)c3ccccc32)c1 16.7%
CCc1ccccc1NC(=O)/C(=C/c1ccccc1)c1ccccc1 9.77%
Cc1ccc(/C=N/NC(=O)C2=NNC(c3ccccc3)(c3ccccc3)C2)c(O)c1 -25.5%
Cn1nc(C(F)(F)F)c2cc(NC(=O)OCC(C)(C)C)sc21 -6.24%
FC(F)(F)c1cccc(NC(=S)Nc2cccc(Cl)c2)c1 -0.66%
COc1ccc(Nc2ncc(C(=O)N3CCN(c4ccccc4OC)CC3)c3ccccc23)cc1 -4.51%
O=C(NC1CCCCC1)c1ccc(CNc2c(N3CCOCC3)c(=O)c2=O)cc1 -21.1%
COc1ccc(-c2noc(CSc3ccc(C)cc3)n2)cc1 8.11%
CCOC(=O)c1sc(NC(=O)CSc2nc(C)cc(C(F)(F)F)n2)c(C#N)c1C -9.87%
CCOC(=O)c1cc2ccccc2nc1C -7.13%
Cc1ccc(S(=O)(=O)NCCSC(C)(C)C)cc1 -2.88%
O=C1c2ccccc2C(=O)N1CCC(c1ccccc1)c1ccco1 (stereo unspecified) 11.1%
Cc1nn(Cc2ccc(F)cc2)c(C)c1NC(=O)c1noc2c1CCc1ccccc1-2 2.56%
CC(=O)NS(=O)(=O)c1ccc(NC(=S)NC(=O)C(C)(C)C)cc1 1.69%
N=c1oc2ccccc2cc1C(=O)N/N=C/c1ccccc1 10.7%
CCn1c(CNC(=O)c2ccccc2)nnc1SCC(=O)N1CCN(c2ccccc2)CC1 2.56%
Cc1cc(N2CCN(Cc3ccc4c(c3)OCO4)CC2)n2ncnc2n1 13.4%
O=C(CCNS(=O)(=O)c1ccccc1C(F)(F)F)NCc1ccc2c(c1)OCO2 -42.1%
Brc1ccc(-c2nnc(-c3ccccc3)o2)o1 -21.1%
Cc1csc(OCC(=O)Nc2ccc(C)c(C)c2)n1 6.53%
CCOC(=O)C1(S(=O)(=O)c2ccccc2)CCN(Cc2ccccc2)CC1 17%
COc1ccc(Cl)cc1NC(=O)CN(C)C(=O)CNC(=O)C12CC3CC(CC(C3)C1)C2 -3.56%
ONC(=Nc1ccccc1)c1ccccc1Cl -2.09%
CC(C)CCOc1ccc(C(=O)C[N+]2(C)CCOCC2)cc1 8.2%
O=C(O)C1CCN(C(=O)OCc2ccccc2)CC1 9.58%
CC(C)NC(=O)NC(=O)COC(=O)c1ccc(NC(=O)CC#N)cc1 -12.5%
c1cnc(Nc2nc(-c3ccc4ccccc4c3)cs2)nc1 10.4%
COc1ccc(Br)cc1CN1CCN(C(=O)c2cccc(OC)c2OC)CC1 -12.2%
Cc1ccc(S(=O)(=O)c2ccc(Oc3ccccc3)cc2)cc1 -7.17%
Fc1ccc(-n2c(Cc3ccccc3)nnc2SCc2nc(-c3ccc(Cl)cc3)no2)cc1 -18.9%
O=C(Cc1c(O)c2ccccc2[nH]c1=O)NCc1ccccc1 2.46%
